About 83,000 compounds went through this panel and 20% of them were active in at least one assay; those are over-represented in the sample as a whole.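 Percent growth is the endpoint: 0 to 100 indicates growth inhibition (40 means 60% inhibition), 0 means no net growth, and negative values indicate cell death.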 Values without a mark were called inactive. Calls of active or inactive are those of the source. The calls were made as follows: active = growth percent below 10; inactive = the rest.

For this experiment, the system named is MDA-MB-468 breast. Nature of the experiment: NCI-60 one-dose screen, 48 h (100 = growth as untreated, 0 = no growth, -100 = all killed). The conditions noted are these: 10 µM unless noted.
For the compound `O=C1CS/C(=N/c2nnc(-c3ccc(O)cc3)s2)N1`, the growth is 116%.
The figure for `CCN(CC)CCNc1ccc([N+](=O)[O-])c2sc3ccccc3c(=O)c12` is 1.4% (active); for `Cc1nc2c(ccc3ccccc32)s1` it is 109%; for `C#C[C@]1(O)CC[C@H]2[C@@H]3CC=C4c5sc(-c6ccc(OC)cc6)nc5CC[C@]4(C)[C@H]3CC[C@@]21C` it is 71.6%.
The figure for `CCCCCCCCCCN1CCC(N2CCCCC2)CC1` is -73.2% (active).
The figure for `C#COc1cccc(Nc2ncnc3cc(NC(=O)[C@@H](C)Cl)ccc23)c1` is 12% [6.25 µM]; for `Nc1cccc(-c2nc3sccn3c2-c2ccnc(NCCCNS(=O)(=O)c3cccc4ccccc34)n2)c1` it is 18.2%.
On to `Cc1ccc(-c2nc3ccc(Cl)cc3c(=O)n2N2C(=O)CSC2c2ccccc2Cl)cc1` (centres undefined), for which the growth was 107%.
The figure for `CC1(C)CC[C@]2(C(=O)NCCCCCCN(CCCN)CCCN)CC[C@]3(C)C(=CC[C@@H]4[C@@]5(C)CC[C@H](O)C(C)(C)[C@@H]5CC[C@]43C)[C@@H]2C1` is 98.6%.
The figure for `O=C1N(C[P+](c2ccccc2)(c2ccccc2)c2ccccc2)CCCN1C[P+](c1ccccc1)(c1ccccc1)c1ccccc1` is 105%.
The figure for `Oc1ccccc1-c1nnc(SCc2ccc(O)c3ncccc23)o1` is 44.4%; for `CN(C)CCNc1nc2ccccc2c2c(=O)c3cc(F)ccc3sc12` it is -28.1% (active).
For the compound `O=C1NCC(Nc2ccc(Br)cc2Cl)C(=O)N1` (centres undefined), the growth was 124%.
For `O=C(O)C1CCCN1C(=O)OCc1ccccc1` (centres undefined) the value was 115%.
